Laboratory results published in the supplement of paper PMC11732987, “Enantioselective OTUD7B fragment discovery through chemoproteomics screening and high-throughput optimisation” (Communications Chemistry, 2025).

How the values were obtained:
Experiment in all cases: log2 ratio of Biotin-Ahx-Ub-VS probe labelling (fragment/DMSO); higher = less target engagement (more negative = stronger competition), active = hit call of the paper (q ≤ 0.05, log2 ratio ≤ -1)
Conditions in all cases: compound concentration: 200 uM; treatment time: 3 h
USP9X = USP9X (UniProt Q93008)
Procedure, shortened: (§1)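 HEK293T lysate (495 µg per sample, in Tris/CHAPS/IGEPAL buffer with protease inhibitors) was exposed in triplicate for 3 h to fragment at 200 µM or to vehicle, then to Biotin-Ahx-Ub-VS at 0.5 µM final for 1 h. Labelled DUBs were enriched on NeutrAvidin, digested with LysC and trypsin, and analysed by diaPASEF LC-MS/MS. Spectronaut label-free quantities were normalised to the global median, and values are average log2 ratios of fragment over vehicle from an unpaired t-test. Only proteins with ≥2 unique peptides were used.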

UniProt O00487 = biological target: UniProt O00487
Chain of UniProt O00487 (O00487 whole entry): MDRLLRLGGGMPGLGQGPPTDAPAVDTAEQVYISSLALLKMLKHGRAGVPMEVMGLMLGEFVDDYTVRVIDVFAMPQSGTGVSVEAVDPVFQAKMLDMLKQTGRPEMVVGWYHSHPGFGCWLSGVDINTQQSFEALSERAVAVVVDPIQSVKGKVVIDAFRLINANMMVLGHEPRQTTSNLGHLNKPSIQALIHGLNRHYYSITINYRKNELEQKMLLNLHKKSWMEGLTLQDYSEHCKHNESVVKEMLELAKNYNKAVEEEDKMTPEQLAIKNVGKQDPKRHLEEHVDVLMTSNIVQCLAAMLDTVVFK
Procedure, shortened: as §1

UniProt O00507 = biological target: UniProt O00507
Chain of UniProt O00507 (O00507 whole entry): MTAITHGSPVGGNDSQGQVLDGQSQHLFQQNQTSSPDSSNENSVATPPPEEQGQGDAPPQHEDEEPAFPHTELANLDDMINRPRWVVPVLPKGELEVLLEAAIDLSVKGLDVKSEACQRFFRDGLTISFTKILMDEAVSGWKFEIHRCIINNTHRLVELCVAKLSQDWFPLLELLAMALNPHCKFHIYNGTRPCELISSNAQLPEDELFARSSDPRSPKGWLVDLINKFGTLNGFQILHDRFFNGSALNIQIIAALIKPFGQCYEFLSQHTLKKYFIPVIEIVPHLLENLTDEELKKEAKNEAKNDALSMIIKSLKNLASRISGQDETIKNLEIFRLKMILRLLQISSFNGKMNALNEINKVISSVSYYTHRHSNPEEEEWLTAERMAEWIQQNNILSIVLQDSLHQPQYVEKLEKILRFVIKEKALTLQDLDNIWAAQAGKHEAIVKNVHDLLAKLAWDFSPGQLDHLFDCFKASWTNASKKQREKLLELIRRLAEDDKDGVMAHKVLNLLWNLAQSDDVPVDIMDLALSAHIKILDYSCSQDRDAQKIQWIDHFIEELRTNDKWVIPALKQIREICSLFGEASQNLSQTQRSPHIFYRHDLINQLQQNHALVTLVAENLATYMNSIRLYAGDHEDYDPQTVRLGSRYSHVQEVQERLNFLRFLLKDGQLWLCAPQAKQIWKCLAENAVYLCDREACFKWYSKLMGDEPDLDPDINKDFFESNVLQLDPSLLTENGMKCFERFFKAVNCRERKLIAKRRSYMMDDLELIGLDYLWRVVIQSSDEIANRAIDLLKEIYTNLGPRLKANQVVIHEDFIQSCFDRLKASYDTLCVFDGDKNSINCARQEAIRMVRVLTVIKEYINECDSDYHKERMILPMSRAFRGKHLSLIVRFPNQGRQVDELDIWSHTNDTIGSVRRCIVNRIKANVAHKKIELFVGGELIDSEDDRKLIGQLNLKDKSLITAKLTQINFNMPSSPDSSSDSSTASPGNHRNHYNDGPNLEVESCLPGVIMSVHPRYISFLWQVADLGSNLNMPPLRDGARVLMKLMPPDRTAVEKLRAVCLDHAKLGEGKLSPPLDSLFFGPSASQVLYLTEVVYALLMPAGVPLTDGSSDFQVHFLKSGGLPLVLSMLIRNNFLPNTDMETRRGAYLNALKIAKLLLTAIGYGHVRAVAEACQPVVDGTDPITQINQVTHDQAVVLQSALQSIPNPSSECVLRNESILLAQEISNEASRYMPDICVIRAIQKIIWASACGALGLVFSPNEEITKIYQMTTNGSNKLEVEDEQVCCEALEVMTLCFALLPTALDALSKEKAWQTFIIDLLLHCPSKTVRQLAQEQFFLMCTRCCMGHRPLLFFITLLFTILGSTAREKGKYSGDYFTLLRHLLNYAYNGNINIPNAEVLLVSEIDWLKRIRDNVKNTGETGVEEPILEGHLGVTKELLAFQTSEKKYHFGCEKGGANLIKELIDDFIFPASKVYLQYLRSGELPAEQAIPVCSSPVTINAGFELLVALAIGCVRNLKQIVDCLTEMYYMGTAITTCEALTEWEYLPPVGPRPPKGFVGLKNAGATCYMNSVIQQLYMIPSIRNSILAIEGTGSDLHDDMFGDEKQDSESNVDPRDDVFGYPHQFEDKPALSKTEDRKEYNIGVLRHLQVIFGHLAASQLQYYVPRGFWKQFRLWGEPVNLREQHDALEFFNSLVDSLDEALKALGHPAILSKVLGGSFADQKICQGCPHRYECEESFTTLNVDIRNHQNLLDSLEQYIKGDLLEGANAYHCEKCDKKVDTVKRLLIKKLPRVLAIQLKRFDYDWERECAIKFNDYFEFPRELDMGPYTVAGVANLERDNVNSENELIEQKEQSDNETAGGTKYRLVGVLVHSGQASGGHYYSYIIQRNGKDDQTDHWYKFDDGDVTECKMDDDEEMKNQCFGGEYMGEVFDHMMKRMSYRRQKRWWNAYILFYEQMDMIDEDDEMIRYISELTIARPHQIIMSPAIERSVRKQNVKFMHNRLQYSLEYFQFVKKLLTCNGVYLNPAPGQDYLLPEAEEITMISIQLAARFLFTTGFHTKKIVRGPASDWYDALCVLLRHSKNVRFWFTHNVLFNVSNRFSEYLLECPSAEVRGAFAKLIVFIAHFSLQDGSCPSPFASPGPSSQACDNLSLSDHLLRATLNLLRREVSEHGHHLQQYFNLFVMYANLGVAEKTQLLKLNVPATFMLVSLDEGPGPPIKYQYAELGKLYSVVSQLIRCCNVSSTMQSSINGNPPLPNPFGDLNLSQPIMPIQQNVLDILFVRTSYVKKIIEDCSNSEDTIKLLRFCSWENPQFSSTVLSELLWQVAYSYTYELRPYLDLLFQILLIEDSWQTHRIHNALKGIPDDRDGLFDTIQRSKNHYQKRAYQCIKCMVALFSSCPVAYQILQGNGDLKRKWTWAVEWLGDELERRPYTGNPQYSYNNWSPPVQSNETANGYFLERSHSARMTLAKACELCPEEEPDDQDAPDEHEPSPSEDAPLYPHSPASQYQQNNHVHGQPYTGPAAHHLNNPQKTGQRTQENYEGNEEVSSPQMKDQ
Procedure, shortened: as §1

UniProt P51784 = biological target: UniProt P51784
Chain of UniProt P51784 (P51784 whole entry): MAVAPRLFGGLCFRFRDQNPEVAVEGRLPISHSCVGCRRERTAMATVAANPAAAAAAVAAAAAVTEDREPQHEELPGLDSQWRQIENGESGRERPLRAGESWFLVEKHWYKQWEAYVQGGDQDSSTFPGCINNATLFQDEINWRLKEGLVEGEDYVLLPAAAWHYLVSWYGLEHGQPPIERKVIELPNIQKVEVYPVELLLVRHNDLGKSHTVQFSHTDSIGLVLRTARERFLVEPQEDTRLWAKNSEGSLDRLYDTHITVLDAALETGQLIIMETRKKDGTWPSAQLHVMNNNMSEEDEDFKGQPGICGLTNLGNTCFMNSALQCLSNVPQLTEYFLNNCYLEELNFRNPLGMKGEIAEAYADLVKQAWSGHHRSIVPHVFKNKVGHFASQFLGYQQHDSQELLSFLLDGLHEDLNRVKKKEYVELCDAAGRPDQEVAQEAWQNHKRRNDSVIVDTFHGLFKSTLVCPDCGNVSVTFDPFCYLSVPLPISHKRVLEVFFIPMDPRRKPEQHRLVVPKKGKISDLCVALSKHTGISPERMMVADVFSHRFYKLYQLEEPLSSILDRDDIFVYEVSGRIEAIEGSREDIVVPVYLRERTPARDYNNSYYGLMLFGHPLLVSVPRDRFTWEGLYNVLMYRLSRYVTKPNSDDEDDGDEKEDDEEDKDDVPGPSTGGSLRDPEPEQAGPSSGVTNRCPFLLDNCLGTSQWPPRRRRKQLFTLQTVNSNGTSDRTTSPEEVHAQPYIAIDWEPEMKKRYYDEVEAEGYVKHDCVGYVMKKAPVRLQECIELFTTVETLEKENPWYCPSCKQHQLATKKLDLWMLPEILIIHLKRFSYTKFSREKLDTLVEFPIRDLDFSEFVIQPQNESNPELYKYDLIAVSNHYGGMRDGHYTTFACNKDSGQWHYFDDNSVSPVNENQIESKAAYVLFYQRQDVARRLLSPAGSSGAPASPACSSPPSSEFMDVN
Procedure, shortened: as §1

UniProt Q5T2D3 = biological target: T1, UniProt Q5T2D3
T1 sequence (whole entry): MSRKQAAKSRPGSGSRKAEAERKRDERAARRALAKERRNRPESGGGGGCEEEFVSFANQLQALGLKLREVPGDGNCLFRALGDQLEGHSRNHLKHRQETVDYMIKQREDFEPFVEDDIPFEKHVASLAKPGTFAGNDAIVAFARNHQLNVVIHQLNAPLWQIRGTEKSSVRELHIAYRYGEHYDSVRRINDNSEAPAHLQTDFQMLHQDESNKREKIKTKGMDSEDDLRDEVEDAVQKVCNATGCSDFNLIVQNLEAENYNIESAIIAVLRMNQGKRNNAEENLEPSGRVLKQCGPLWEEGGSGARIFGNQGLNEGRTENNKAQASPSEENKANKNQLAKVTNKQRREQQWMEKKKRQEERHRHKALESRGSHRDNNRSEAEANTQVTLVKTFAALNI
Procedure, shortened: as §1

UniProt Q8TE49 = biological target: T2, UniProt Q8TE49
T2 sequence (whole entry): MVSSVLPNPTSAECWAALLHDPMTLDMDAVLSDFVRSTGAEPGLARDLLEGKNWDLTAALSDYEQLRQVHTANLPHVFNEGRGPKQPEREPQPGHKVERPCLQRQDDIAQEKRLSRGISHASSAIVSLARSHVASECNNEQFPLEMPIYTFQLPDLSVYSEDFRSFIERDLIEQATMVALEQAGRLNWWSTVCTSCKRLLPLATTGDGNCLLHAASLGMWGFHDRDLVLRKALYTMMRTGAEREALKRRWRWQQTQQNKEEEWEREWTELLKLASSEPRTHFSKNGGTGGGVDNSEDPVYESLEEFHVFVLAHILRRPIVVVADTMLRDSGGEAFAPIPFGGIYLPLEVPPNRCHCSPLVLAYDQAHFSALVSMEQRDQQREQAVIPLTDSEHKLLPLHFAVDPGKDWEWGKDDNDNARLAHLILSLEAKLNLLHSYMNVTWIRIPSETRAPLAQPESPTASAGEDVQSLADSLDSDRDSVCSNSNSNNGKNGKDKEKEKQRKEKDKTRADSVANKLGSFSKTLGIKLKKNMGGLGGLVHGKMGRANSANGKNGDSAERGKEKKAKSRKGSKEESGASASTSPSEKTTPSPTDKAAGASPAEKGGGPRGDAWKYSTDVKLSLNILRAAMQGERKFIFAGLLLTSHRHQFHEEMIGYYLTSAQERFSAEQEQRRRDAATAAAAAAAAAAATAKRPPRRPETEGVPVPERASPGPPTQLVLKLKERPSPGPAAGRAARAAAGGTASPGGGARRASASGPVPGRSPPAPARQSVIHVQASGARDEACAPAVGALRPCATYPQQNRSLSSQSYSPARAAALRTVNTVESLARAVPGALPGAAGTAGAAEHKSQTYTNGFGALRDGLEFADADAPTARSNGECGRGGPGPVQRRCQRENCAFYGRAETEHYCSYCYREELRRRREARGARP
Procedure, shortened: as §1

UniProt Q9P2H5 = biological target: T3, UniProt Q9P2H5
T3 sequence (whole entry): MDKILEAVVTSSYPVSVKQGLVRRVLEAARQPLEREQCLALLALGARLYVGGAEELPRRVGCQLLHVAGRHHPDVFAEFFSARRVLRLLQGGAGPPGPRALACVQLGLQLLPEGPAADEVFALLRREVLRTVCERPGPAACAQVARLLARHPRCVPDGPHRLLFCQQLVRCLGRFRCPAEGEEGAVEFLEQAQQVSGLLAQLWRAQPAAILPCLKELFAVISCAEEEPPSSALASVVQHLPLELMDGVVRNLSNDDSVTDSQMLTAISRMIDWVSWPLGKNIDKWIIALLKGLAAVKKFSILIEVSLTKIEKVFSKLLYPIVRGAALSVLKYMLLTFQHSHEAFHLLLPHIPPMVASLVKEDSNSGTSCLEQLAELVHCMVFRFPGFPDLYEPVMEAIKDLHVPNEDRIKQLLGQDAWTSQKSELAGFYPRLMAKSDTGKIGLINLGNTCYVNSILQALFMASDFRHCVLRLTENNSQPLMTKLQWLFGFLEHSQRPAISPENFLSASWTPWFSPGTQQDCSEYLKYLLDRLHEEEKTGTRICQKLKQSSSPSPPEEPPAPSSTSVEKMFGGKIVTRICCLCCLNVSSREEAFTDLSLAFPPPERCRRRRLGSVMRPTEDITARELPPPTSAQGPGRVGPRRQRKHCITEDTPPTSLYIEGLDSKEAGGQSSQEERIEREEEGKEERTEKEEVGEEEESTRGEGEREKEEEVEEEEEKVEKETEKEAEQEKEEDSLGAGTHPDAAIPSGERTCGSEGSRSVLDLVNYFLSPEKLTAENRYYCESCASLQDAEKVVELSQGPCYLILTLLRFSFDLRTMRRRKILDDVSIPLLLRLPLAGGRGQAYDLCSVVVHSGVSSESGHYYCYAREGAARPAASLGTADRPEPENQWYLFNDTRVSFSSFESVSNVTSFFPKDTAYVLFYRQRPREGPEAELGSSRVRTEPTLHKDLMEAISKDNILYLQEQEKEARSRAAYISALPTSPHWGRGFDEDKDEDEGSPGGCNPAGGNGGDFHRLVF
Procedure, shortened: as §1

UniProt Q9UGI0 = biological target: T4, UniProt Q9UGI0
T4 sequence (whole entry): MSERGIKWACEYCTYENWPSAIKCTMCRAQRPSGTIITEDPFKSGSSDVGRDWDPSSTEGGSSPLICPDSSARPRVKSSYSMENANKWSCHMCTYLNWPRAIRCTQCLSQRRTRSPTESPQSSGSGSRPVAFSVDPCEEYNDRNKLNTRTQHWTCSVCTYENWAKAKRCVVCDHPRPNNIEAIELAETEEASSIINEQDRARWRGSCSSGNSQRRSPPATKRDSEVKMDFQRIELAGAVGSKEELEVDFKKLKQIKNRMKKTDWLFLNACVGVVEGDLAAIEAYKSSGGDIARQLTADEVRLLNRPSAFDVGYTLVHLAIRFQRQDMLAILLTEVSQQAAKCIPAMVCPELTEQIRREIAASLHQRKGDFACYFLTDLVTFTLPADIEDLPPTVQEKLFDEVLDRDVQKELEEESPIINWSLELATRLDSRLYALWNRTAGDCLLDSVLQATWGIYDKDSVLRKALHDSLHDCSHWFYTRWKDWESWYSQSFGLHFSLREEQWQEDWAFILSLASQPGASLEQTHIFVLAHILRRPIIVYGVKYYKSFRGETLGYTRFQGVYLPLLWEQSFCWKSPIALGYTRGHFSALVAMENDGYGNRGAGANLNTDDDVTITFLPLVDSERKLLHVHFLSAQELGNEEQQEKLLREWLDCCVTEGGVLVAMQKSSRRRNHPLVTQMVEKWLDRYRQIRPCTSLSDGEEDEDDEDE
Procedure, shortened: as §1

YOD1 = biological target: T5, YOD1 (UniProt Q5VVQ6)
T5 sequence (whole entry): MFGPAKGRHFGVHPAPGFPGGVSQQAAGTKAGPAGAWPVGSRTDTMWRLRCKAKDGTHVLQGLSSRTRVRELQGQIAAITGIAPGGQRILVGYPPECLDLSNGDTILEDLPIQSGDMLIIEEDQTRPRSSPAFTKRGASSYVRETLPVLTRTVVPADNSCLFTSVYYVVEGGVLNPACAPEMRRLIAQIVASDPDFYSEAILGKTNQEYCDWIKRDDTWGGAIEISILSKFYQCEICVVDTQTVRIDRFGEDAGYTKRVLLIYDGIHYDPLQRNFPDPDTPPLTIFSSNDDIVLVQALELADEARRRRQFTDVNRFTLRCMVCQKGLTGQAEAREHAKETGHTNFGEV
Procedure, shortened: as §1

Measured: log2 ratio of Biotin-Ahx-Ub-VS probe labelling

Cc1conc1C1CN(C(=O)CCl)C1
inactive: USP9X -0.803 | UniProt O00487 -0.115 | UniProt O00507 -0.553 | UniProt P51784 -0.677 | UniProt Q5T2D3 -0.923 | UniProt Q9P2H5 -0.584 | UniProt Q9UGI0 -0.885
active: UniProt Q8TE49 -1.71 | YOD1 -1.1
